Where a name gives a salt, the structure may show the parent alone. ± gives the standard deviation of the averaged measurements.
Columns and labels:
Settings in all cases: concentration: 10 µM; 24 h
HCC1569 [1] = experiment: cell number relative to DMSO (% of DMSO); higher = more cells (less growth inhibition / toxicity)
Method in brief: (§1)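 HCC1569 and TDF cells (800 per well, 384-well plates, RPMI with 10% FBS) were treated with compounds at 10 µM for 24 h at 37 °C, in triplicate. Cells were fixed in 3.7% formaldehyde and stained with a rabbit anti-H1.0 antibody, an AlexaFluor 647 secondary and DAPI; six fields per well were imaged at ×10. H1.0 nuclear intensity or cell number is expressed as percent of the plate DMSO control, taking the median of replicates. HCC1569 values were smoothed for positional effects.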

TDF [2] = experiment: as above
Method in brief: as §1

TDF [3] = experiment: H1.0 immunofluorescence intensity relative to DMSO (% of DMSO); higher = stronger H1.0 induction, active = 120 or more
Method in brief: as §1

HCC1569 [4] = experiment: H1.0 immunofluorescence intensity relative to DMSO (% of DMSO); higher = stronger H1.0 induction, active = 140 or more
Method in brief: as §1
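Wherever H1.0 immunofluorescence intensity relative to DMSO is given: TDF is a line of transformed human dermal fibroblasts of mesenchymal origin.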
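Wherever cell number relative to DMSO is given: TDF denotes transformed human dermal fibroblasts of mesenchymal origin.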

SMILES	cell number (HCC1569 [1])	cell number (TDF [2])	H1.0 immunofluorescence intensity (TDF [3])	H1.0 immunofluorescence intensity (HCC1569 [4])
COc1ccc2[nH]c3c(c2c1)CCNC3 [6-Methoxy-1,2,3,4-tetrahydro-9H-pyrido[3,4b] indole]	106	100	108 (inactive)	108 (inactive)
COc1cc2c(cc1OC)[C@H]1CC(=O)[C@H](CC(C)C)CN1CC2	106	102	88 (inactive)	96.4 (inactive)
COc1cc2c(cc1OC)C(C)NCC2 (stereo not drawn) [Salsolodine]	105	97.2	88.7 (inactive)	86.3 (inactive)
Cl.FC(F)(F)c1cccc(C2=CCN(CCc3ccc4ccccc4c3)CC2)c1	109	96.7	96.3 (inactive)	100 (inactive)
Br.CCCN1CCc2cc(O)cc3c2C1Cc1ccc(O)c(O)c1-3 (stereo not drawn) [R(-)-2,10,11-Trihydroxy-N-propylnoraporphine hydrobromide]	95.1	110	89.2 (inactive)	100 (inactive)
CC(C)NCC(O)c1ccc(N)c(C#N)c1 (stereo not drawn) [Cimaterol]	103	108	87.7 (inactive)	102 (inactive)
CN(C)C(=O)C(CCN1CCC(O)(c2ccc(Cl)cc2)CC1)(c1ccccc1)c1ccccc1.Cl [Loperamide.HCl]	102	98.6	97.6 (inactive)	105 (inactive)
c1cc2c(cc1C1OCC3C(c4ccc5c(c4)OCO5)OCC13)OCO2 (single isomer, unassigned; (-)) [(-)-Asarinin]	98.4	99.2	101 (inactive)	88.6 (inactive)
C=C(C)C1C2OC(=O)C1C1(O)CC3OC34C(=O)OC2C14C (stereo not drawn) [Picrotoxinin]	105	105	95.4 (inactive)	90.9 (inactive)
CC1OC(OC2CC(O)C3(CO)C4C(O)CC5(C)C(C6=CC(=O)OC6)CCC5(O)C4CCC3(O)C2)C(O)C(O)C1O (single isomer, unassigned; (-)) [(-)-Ouabain]	49.5 ± 1.9	42.1 ± 1.4	119 (inactive)	130 (inactive)
CC(Cc1ccc(OCC(=O)[O-])cc1)NCC(O)c1cccc(Cl)c1.[Na+] (stereo not drawn)	104	110	89.5 (inactive)	88.6 (inactive)
CCCC[N+]1(C)C2CC(OC(=O)C(CO)c3ccccc3)CC1C1OC12 (stereo not drawn) [Scopolamine N-butyl]	103	111	91.4 (inactive)	100 (inactive)
CC1=C2CC3C(CC=C4CC(O)CCC43C)C2CCC12OC1CC(C)CNC1C2C (stereo not drawn) [Cyclopamine]	104	107	94.9 (inactive)	92 (inactive)
CCCCC(C#N)(Cn1cncn1)c1ccc(Cl)cc1 (stereo not drawn) [Myclobutanil]	104	92.6	102 (inactive)	102 (inactive)
Cl.O=C1CCC2(O)C3Cc4ccc(O)c5c4C2(CCN3CC2CC2)C1O5 (stereo not drawn) [Naltrexone.HCl]	101	100	90.5 (inactive)	99.8 (inactive)
CCN1CC2(COC)CCC(O)C34C5CC6C(OC)CC(O)(C(CC23)C14)C5C6OC(C)=O (stereo not drawn) [Condelphine]	101	105	98.6 (inactive)	102 (inactive)
BrC1C(Br)C(Br)C(Br)C(Br)C1Br (stereo not drawn)	101	106	97 (inactive)	111 (inactive)
C=CC1CN2CCC1CC2C(O)c1ccnc2ccccc12 (single isomer, unassigned; (+)) [(+)-Cinchonine]	101	106	98.9 (inactive)	91.1 (inactive)
COc1cc(C2c3cc4c(cc3C(O)C3COC(=O)C23)OCO4)cc(OC)c1OC (stereo not drawn) [Podophyllotoxin]	61.2 ± 1.9	10.1 ± 0.34	152 (active)	128 (inactive)
C[N+](C)(C)CC#CCOC(=O)Nc1cccc(Cl)c1.[Cl-]	103	99.2	94.4 (inactive)	87.7 (inactive)
CC(=CC=CC(C)C(=O)O)C1CNC(C(=O)O)C1CC(=O)O (stereo not drawn) [Domoic acid]	101	109	93.6 (inactive)	86.3 (inactive)
CCC1(c2ccc(N)cc2)CCC(=O)NC1=O (racemic) [DL-Aminoglutethimide]	109	102	93.1 (inactive)	109 (inactive)
NC(Cn1oc(=O)[nH]c1=O)C(=O)O (single isomer, unassigned; (+)) [(+)-Quisqualic acid]	101	94.1	93.9 (inactive)	103 (inactive)
CC1CCCC(O)CCCCCc2cc(O)cc(O)c2C(=O)O1 (stereo not drawn)	102	93.5	91.8 (inactive)	99.2 (inactive)

SMILES	cell number (HCC1569 [1])	cell number (TDF [2])	H1.0 immunofluorescence intensity (TDF [3])	H1.0 immunofluorescence intensity (HCC1569 [4])
CCC(CO)NC(=O)C1C=C2c3cccc4[nH]cc(c34)CC2N(C)C1.O=C(O)C=CC(=O)O (stereo not drawn) [Methylergonovine maleate]	101 ± 2.1	100 ± 2.5	97.4 (inactive)	92.3 (inactive)
COc1ccc2c(c[n+](C)c3c4cc5c(cc4ccc23)OCO5)c1OC.[Cl-] [Chelerythrine]	114	17.4	139 (active)	96.2 (inactive)
CN1CCN(c2ccc3ccccc3n2)CC1.O=C(O)C=CC(=O)O.O=C(O)C=CC(=O)O [Quipazine, N-methyl-, dimaleate]	102	104	93 (inactive)	89.8 (inactive)
N[C@@](CF)(Cc1cnc[nH]1)C(=O)O [MK-453 hydrochloride]	101	103	100 (inactive)	91.5 (inactive)
CCCCCC=CC=CC(CCCCCCCC(=O)O)OO (stereo not drawn)	101	94	100 (inactive)	94.9 (inactive)
NC(Cn1ccc(=O)[nH]c1=O)C(=O)O (stereo not drawn) [S(-)-Willardiine]	104	118	97.7 (inactive)	97.6 (inactive)
CC1CCC2C(C)C3C(CC4C5CC=C6CC(OC7OC(CO)C(O)C(OC8OC(CO)C(O)C(O)C8O)C7OC7OC(C)C(O)C(O)C7O)CCC6(C)C5CCC43C)N2C1 (racemic)	103	101	97.4 (inactive)	86 (inactive)
C=C1C(C)C2C(Cc3ccccc3)NC(=O)C23OC(=O)C=CC(O)CCCC(C)CC=CC3C1O (stereo not drawn) [Cytochalasin B]	95.1	63.7	125 (active)	110 (inactive)
CC12C(=O)OC(=O)C1(C)C1CCC2O1 (stereo not drawn) [Cantharidin]	20.6 ± 2.2	10.9 ± 0.21	210 (active)	187 (active)
COc1ccc(C(=O)c2c(C)n(CCN3CCOCC3)c3ccccc23)cc1 [Pravadoline]	110	96.5	98.4 (inactive)	93.3 (inactive)
NC(=O)CN1CCCC1=O [Piracetam]	99.5	99.2	92 (inactive)	103 (inactive)
COC1=CC2C3Cc4ccc(OC)c(O)c4C2(CCN3C)CC1=O (stereo not drawn) [Sinomenine]	101	95.5	94.1 (inactive)	83.8 (inactive)
CCn1cc(C(=O)[O-])c(=O)c2ccc(C)nc21.[Na+] [Nalidixic acid sodium]	107	107	86 (inactive)	92.4 (inactive)
CCCN1CC(CSC)CC2c3cccc4[nH]cc(c34)CC21.CS(=O)(=O)O (stereo not drawn) [Pergolide methanesulfonate]	98.8	98.2	98.1 (inactive)	94.4 (inactive)
CCCCCC=CCC=CCC=CCCCCCCC(=O)NCCO [Anandamide (20:3,n-6)]	101	97.4	102 (inactive)	103 (inactive)
Br.CN1C2CC(OC(=O)C(CO)c3ccccc3)CC1C1OC12 (single isomer, unassigned; (-)) [(-)-Scopolamine hydrobromide]	100	104	97.6 (inactive)	103 (inactive)
CC12CCC3C(CCC4(O)CC(O)CCC34C=O)C1(O)CCC2C1=CC(=O)OC1 (stereo not drawn) [Strophantidin]	67	56.2	123 (active)	115 (inactive)
CCCN1CCc2cccc3c2C1Cc1ccc(O)c(O)c1-3.Cl (stereo not drawn) [R(-)-Propylnorapomorphine hydrochloride]	93.2	91.8	92.9 (inactive)	105 (inactive)
CCC1C(C)=NN=C(c2ccc(OC)c(OC)c2)c2cc(OC)c(OC)cc21 (stereo not drawn)	93.8	103	93.1 (inactive)	90.9 (inactive)
CNC(=O)OCC[N+](C)(C)C.[Cl-] [Methylcarbamylcholine chloride]	101	92.5	99.2 (inactive)	95.8 (inactive)
CNCC(O)c1ccc(O)cc1 (racemic)	108	111	91 (inactive)	103 (inactive)
CC(C)C1(NC(=O)C2C=C3c4cccc5[nH]cc(c45)CC3N(C)C2)OC2(O)C3CCCN3C(=O)C(Cc3ccccc3)N2C1=O (stereo not drawn) [Ergocristine]	102	109	92.8 (inactive)	90.3 (inactive)
CC=C(C)C(=O)OC1C(C)=C2C(C1OC(=O)CCCCCCC)C(C)(OC(C)=O)CC(OC(=O)CCC)C1(O)C2OC(=O)C1(C)O (stereo not drawn) [Thapsigargin]	62.4	44.2	130 (active)	195 (active)
